Measured values: PubChem BioAssay (NCATS)
Results filed as inconclusive are left out. The source made the active and inactive calls. Calls come from the whole dose curve; as a rule, active = well fitted curve in the direction sought with a large enough effect; inconclusive = small, poorly fitted or top-dose-only effect, or another doubt; inactive = no such curve, though single readings can be large; an effect the other way counts as inactive or inconclusive.

Columns and labels:
[1] = Quantitative High-Throughput drug screen in 47 multiple myeloma cell lines against the NCATS MIPE library collection: EJM_DSMZ cell viability assay (AID 1918926; note: nearly all actives have a fitted effect of over 30% in size; note: potency is the fitted concentration of half-maximal effect)
Procedure, shortened: (§1)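 Luminescent ATP measurement with CellTiter-Glo gives viability, scaled between DMSO-only wells (100%) and media-only wells (0%). Cells, 500 per well, faced library compounds for 48 hours at 37C.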

[2] = Quantitative High-Throughput drug screen in 47 multiple myeloma cell lines against the NCATS MIPE library collection: AMO1_DSMZ cell viability assay (AID 1918927; note: nearly all actives have a fitted effect of over 30% in size; note: potency is the fitted concentration of half-maximal effect)
Procedure, shortened: as §1

[3] = Quantitative High-Throughput drug screen in 47 multiple myeloma cell lines against the NCATS MIPE library collection: ARP1_JJKsccF8 cell viability assay (AID 1918928; note: nearly all actives have a fitted effect of over 40% in size; note: potency is the fitted concentration of half-maximal effect)
Procedure, shortened: (§2)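 CellTiter-Glo luminescence after 48 h exposure gives viability, scaled between DMSO-only (100%) and media-only (0%) controls. Library compounds are pinned onto 500 myeloma cells per well, incubated at 37C with 5% CO2.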

[4] = Quantitative High-Throughput drug screen in 47 multiple myeloma cell lines against the NCATS MIPE library collection: ARD_JJKsccE7 cell viability assay (AID 1918929; note: potency is the fitted concentration of half-maximal effect)
Procedure, shortened: as §1

[5] = Quantitative High-Throughput drug screen in 47 multiple myeloma cell lines against the NCATS MIPE library collection: Karpas620_DSMZ cell viability assay (AID 1918959); note: nearly all actives have a fitted effect of over 30% in size; note: potency is the fitted concentration of half-maximal effect
Procedure, shortened: (§3)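 qHTS of the MIPE 4.0 collection: 500 myeloma cells/well, 48 h drug exposure at 37C in 5% CO2, then CellTiter-Glo for 5 min at room temperature before luminescence reading.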

[6] = Quantitative High-Throughput drug screen in 47 multiple myeloma cell lines against the NCATS MIPE library collection: KMM1_JCRB cell viability assay (AID 1918960); note: nearly all actives have a fitted effect of over 30% in size; note: potency is the fitted concentration of half-maximal effect
Procedure, shortened: as §2

[7] = Quantitative High-Throughput drug screen in 47 multiple myeloma cell lines against the NCATS MIPE library collection: JIM3_ECACC cell viability assay (AID 1918963; note: nearly all actives have a fitted effect of over 35% in size; note: potency is the fitted concentration of half-maximal effect)
Procedure, shortened: as §3

[8] = Quantitative High-Throughput drug screen in 47 multiple myeloma cell lines against the NCATS MIPE library collection: INA6_PLB cell viability assay (AID 1918965; note: nearly all actives have a fitted effect of over 55% in size; note: potency is the fitted concentration of half-maximal effect)
Procedure, shortened: as §1

[9] = Quantitative High-Throughput drug screen in 47 multiple myeloma cell lines against the NCATS MIPE library collection: H1112_PLB cell viability assay (AID 1918967; note: nearly all actives have a fitted effect of over 30% in size; note: potency is the fitted concentration of half-maximal effect)
Procedure, shortened: as §1

[10] = Quantitative High-Throughput drug screen in 47 multiple myeloma cell lines against the NCATS MIPE library collection: Karpas25_ECACC cell viability assay (AID 1918968; note: nearly all actives have a fitted effect of over 35% in size; note: potency is the fitted concentration of half-maximal effect)
Procedure, shortened: as §1

[11] = Quantitative High-Throughput drug screen in 47 multiple myeloma cell lines against the NCATS MIPE library collection: KMS12PE_JCRB cell viability assay (AID 1918972); note: nearly all actives have a fitted effect of over 30% in size; note: potency is the fitted concentration of half-maximal effect
Procedure, shortened: as §1

[12] = Quantitative High-Throughput drug screen in 47 multiple myeloma cell lines against the NCATS MIPE library collection: KMS26_JCRB cell viability assay (AID 1918975); note: nearly all actives have a fitted effect of over 45% in size; note: potency is the fitted concentration of half-maximal effect
Procedure, shortened: (§4)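 Approved and investigational drugs from MIPE 4.0 were added by pin tool to 500 cells per well. After 48 hours at 37C, ATP-based CellTiter-Glo luminescence indicated remaining viability.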

[13] = Quantitative High-Throughput drug screen in 47 multiple myeloma cell lines against the NCATS MIPE library collection: Karpas417_ECACC cell viability assay (AID 1918961); details: Karpas417 myeloma viability, CellTiter-Glo ATP luminescence, 48 h; viability (% of DMSO): at 45.8 µM (top of the series); note: potency is the fitted concentration of half-maximal effect
Procedure, shortened: as §1

[14] = Quantitative High-Throughput drug screen in 47 multiple myeloma cell lines against the NCATS MIPE library collection: KHM11_PLB cell viability assay (AID 1918962); note: nearly all actives have a fitted effect of over 35% in size; note: potency is the fitted concentration of half-maximal effect
Procedure, shortened: as §3

[15] = Quantitative High-Throughput drug screen in 47 multiple myeloma cell lines against the NCATS MIPE library collection: JIM1_ECACC cell viability assay (AID 1918964; note: potency is the fitted concentration of half-maximal effect)
Procedure, shortened: as §1

[16] = Quantitative High-Throughput drug screen in 47 multiple myeloma cell lines against the NCATS MIPE library collection: KMS27_JCRB cell viability assay (AID 1918970); note: nearly all actives have a fitted effect of over 30% in size; note: potency is the fitted concentration of half-maximal effect
Procedure, shortened: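 KMS27_JCRB myeloma cells, 500 per well, exposed 48 h at 37 C, 5% CO2 to MIPE 4.0 compounds. Viability from ATP by CellTiter-Glo luminescence, normalized to DMSO (100%) and medium-only (0%) wells.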

[17] = Quantitative High-Throughput drug screen in 47 multiple myeloma cell lines against the NCATS MIPE library collection: KMS12BM_JCRB cell viability assay (AID 1918971); note: nearly all actives have a fitted effect of over 35% in size; note: potency is the fitted concentration of half-maximal effect
Procedure, shortened: as §4

[18] = Quantitative High-Throughput drug screen in 47 multiple myeloma cell lines against the NCATS MIPE library collection: KMS20_JCRB cell viability assay (AID 1918973); note: nearly all actives have a fitted effect of over 45% in size
Procedure, shortened: as §1

[19] = Quantitative High-Throughput drug screen in 47 multiple myeloma cell lines against the NCATS MIPE library collection: KMS21BM_JCRB cell viability assay (AID 1918974); details: ATP luminescence, 48 h; viability: at 45.8 µM (top of the series); note: potency is the fitted concentration of half-maximal effect
Procedure, shortened: as §1

[20] = Quantitative High-Throughput drug screen in 47 multiple myeloma cell lines against the NCATS MIPE library collection: JJN3_DSMZ cell viability assay (AID 1918966; note: nearly all actives have a fitted effect of over 50% in size; note: potency is the fitted concentration of half-maximal effect)
Procedure, shortened: as §1

Measured: Potency

OC(Cn1cncn1)(Cn1cncn1)c1ccc(F)cc1F
active: [2] 41.8 nM
inactive: [1] | [3] | [4] | [5] | [6] | [7] | [8] | [9] | [10] | [11] | [12]

CCc1cc(C(N)=S)ccn1
inactive: [1] | [2] | [3] | [4] | [5] | [6] | [13] | [14] | [7] | [15] | [9] | [10] | [16] | [17] | [11]

CCN1CCCC1CNC(=O)c1cc(S(N)(=O)=O)ccc1OC (stereo not drawn)
active: [10] 2090 nM
inactive: [1] | [2] | [3] | [4] | [5] | [6] | [13] | [14] | [15] | [11] | [12]

COc1ccc(-c2ccc3cc(C(=O)O)ccc3c2)cc1C12CC3CC(CC(C3)C1)C2
active: [17] 2350 nM
inactive: [1] | [2] | [3] | [4] | [5] | [6] | [7] | [8] | [9] | [10] | [16] | [11] | [12]

Nc1ccc(S(=O)(=O)Nc2ccccn2)cc1
inactive: [1] | [2] | [3] | [4] | [5] | [6] | [13] | [7] | [8] | [9] | [16] | [11] | [18] | [19] | [12]

NC(=O)c1cccnc1
inactive: [1] | [2] | [3] | [4] | [5] | [6] | [13] | [7] | [15] | [9] | [10] | [11]
active: [16] 3 nM

C1CCC(C(CC2CCCCN2)C2CCCCC2)CC1 (stereo not drawn)
active: [1] 26400 nM | [2] 18700 nM | [3] 23500 nM | [4] 26400 nM | [5] 14800 nM | [6] 14800 nM | [13] 18700 nM | [14] 11800 nM | [7] 18700 nM | [15] 20900 nM | [8] 9350 nM | [9] 23500 nM | [10] 8330 nM | [16] 10500 nM | [17] 9350 nM | [11] 8330 nM | [19] 11800 nM | [12] 16600 nM

CCOCC(O)COc1ccc(NC(=O)CC[S+](C)C)cc1 (stereo not drawn)
inactive: [1] | [2] | [3] | [4] | [5] | [6] | [14] | [7] | [20] | [9] | [10] | [16]

COc1cc(NCc2ccc3nc(N)nc(N)c3c2C)cc(OC)c1OC
active: [1] 8330 nM | [2] 935 nM | [3] 2960 nM | [4] 1050 nM | [5] 6620 nM | [6] 1180 nM | [13] 4180 nM | [14] 8330 nM | [7] 418 nM | [15] 2960 nM | [8] 1320 nM | [9] 2640 nM | [10] 4180 nM | [16] 590 nM | [11] 935 nM | [12] 5900 nM

O=C(N[C@H](CO)[C@H](O)c1ccc([N+](=O)[O-])cc1)C(Cl)Cl
inactive: [1] | [2] | [3] | [4] | [5] | [6] | [14] | [7] | [8] | [20] | [9] | [10] | [16] | [11] | [12]

CCCc1cc(C(N)=S)ccn1
inactive: [1] | [2] | [3] | [4] | [5] | [6] | [14] | [7] | [15] | [8] | [20] | [9] | [10] | [16] | [11] | [18]

CC(C)C[C@H](NC(=O)[C@H](CCc1ccccc1)NC(=O)CN1CCOCC1)C(=O)N[C@@H](Cc1ccccc1)C(=O)N[C@@H](CC(C)C)C(=O)[C@@]1(C)CO1
active: [1] 10.5 nM | [2] 6.6 nM | [3] 7.4 nM | [4] 1 nM | [5] 1 nM | [6] 1 nM | [14] 1 nM | [7] 23.5 nM | [15] 7.4 nM | [8] 1 nM | [20] 7.4 nM | [10] 1 nM | [16] 1 nM | [11] 1 nM | [12] 13.2 nM

Cc1noc(NS(=O)(=O)c2ccc(N)cc2)c1C
inactive: [1] | [2] | [3] | [4] | [5] | [6] | [13] | [7] | [8] | [9] | [10] | [16] | [11] | [19] | [12]
